From PubChem BioAssay come the findings set out here.

Molecules are shown by their SMILES. Values without a mark were called inactive. Activity calls are given as the source filed them.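 The calls were made as follows: active = thallium flux through the channel raised or lowered by more than 3 SD from vehicle-only wells, actives on both sides; inactive = the rest.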

One assay deals with Calcium-activated potassium channel subunit alpha-1 (Homo sapiens) + Leucine-rich repeat-containing protein 26 (Homo sapiens) (UniProt Q12791+Q2I0M4). In words: modulators of BK channel variants, profiling panel, selectivity assay, cell-based, U2OS BacMam, thallium flux, beta subunits (AID 1259406).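 Also: initial slope of Thallos dye fluorescence rise after thallium is added; log ratio against the mean of 0.3% DMSO vehicle wells on the same plate.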 Particulars: F380Y/Slo1WT/gamma1, at 30 µM.
Sequence of Calcium-activated potassium channel subunit alpha-1 (Homo sapiens) + Leucine-rich repeat-containing protein 26 (Homo sapiens) (Q2I0M4 whole entry, looked up, one chain of several): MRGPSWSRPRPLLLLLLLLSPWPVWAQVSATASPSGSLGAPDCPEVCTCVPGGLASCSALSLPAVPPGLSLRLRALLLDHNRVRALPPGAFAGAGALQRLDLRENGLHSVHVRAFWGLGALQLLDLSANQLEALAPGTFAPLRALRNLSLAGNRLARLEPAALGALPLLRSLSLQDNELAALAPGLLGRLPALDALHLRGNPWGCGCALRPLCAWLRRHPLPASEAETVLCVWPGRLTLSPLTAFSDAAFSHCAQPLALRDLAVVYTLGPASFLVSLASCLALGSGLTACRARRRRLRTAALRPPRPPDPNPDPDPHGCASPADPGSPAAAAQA
Consider `N=c1nc(N2CCCCC2)cc(N)n1O`, for which the log fold change Tl+ flux was 0.00253.
Consider `CC(C)NCC(O)COc1cccc2[nH]ccc12` (stereo not given), for which the log fold change Tl+ flux was 0.0267.
Still for that read-out and setting: the figure for `CCn1cc(C(=O)O)c(=O)c2ccc(C)nc21` is 0.0259; for `CN(C)C(=O)C(CCN1CCC(O)(c2ccc(Cl)cc2)CC1)(c1ccccc1)c1ccccc1` it is -0.0267.
On the same count and under the same terms, the figure for `Cc1cc(NS(=O)(=O)c2ccc(N)cc2)no1` is -0.00437; for `CCCC(CCC)C(=O)O` it is -0.023; for `COc1cc(Cc2cnc(N)nc2N)cc(OC)c1OC` it is -0.00393.
For the molecule `COC(=O)C1=C(C)NC(C)=C(C(=O)OCCN(C)Cc2ccccc2)C1c1cccc([N+](=O)[O-])c1` (stereo not given), the log fold change Tl+ flux is -0.059.
For `O=C(CCCN1CCC(O)(c2ccc(Cl)cc2)CC1)c1ccc(F)cc1`, the log fold change Tl+ flux is -0.0288.
Still for that read-out and setting: the figure for `COc1ccc2cc([C@H](C)C(=O)O)ccc2c1` is 0.0442.
On the same count and under the same terms, the figure for `COc1c2occc2cc2ccc(=O)oc12` is 0.011; for `NC(=O)c1cccnc1` it is 0.0332; for `CN/C(=C\[N+](=O)[O-])NCCSCc1ccc(CN(C)C)o1` it is -0.0244.
The same measure, in the same setting: with `CNCCCN1c2ccccc2CCc2ccccc21` the figure was 0.148 (active).
`CN1C(=O)CC[C@H]1c1cccnc1`: the log fold change Tl+ flux was 0.0267.
Same read-out and setting: with `CCCC(=O)Nc1ccc(OCC(O)CNC(C)C)c(C(C)=O)c1` (stereo not given) the figure was 0.00552.
On the same count and under the same terms, with `O=C(O)CCc1nc(-c2ccccc2)c(-c2ccccc2)o1` the figure was 0.0291; with `CC(C)OC(=O)C(C)(C)Oc1ccc(C(=O)c2ccc(Cl)cc2)cc1`, -0.00437.
Same read-out and setting: with `CC(C(=O)O)c1cccc(C(=O)c2ccccc2)c1` (stereo not given) the figure was 0.0363; with `CN1CCN(C2=Nc3cc(Cl)ccc3Nc3ccccc32)CC1`, 0.0716.

In another assay the test system is R275C. The assay is described as above. The note with it: at 30 µM.
Regarding `N=c1nc(N2CCCCC2)cc(N)n1O`, the log fold change Tl+ flux is -0.0452.
On the same count and under the same terms, with `CC(C)NCC(O)COc1cccc2[nH]ccc12` (stereo not given) the figure was 0.00949; with `CCn1cc(C(=O)O)c(=O)c2ccc(C)nc21`, -0.0165; with `CN(C)C(=O)C(CCN1CCC(O)(c2ccc(Cl)cc2)CC1)(c1ccccc1)c1ccccc1`, -0.645 (active).
The same measure, in the same setting: the figure for `Cc1cc(NS(=O)(=O)c2ccc(N)cc2)no1` is 0.00714; for `CCCC(CCC)C(=O)O` it is 0.0376.
Still for that read-out and setting: the figure for `COc1cc(Cc2cnc(N)nc2N)cc(OC)c1OC` is 0.00151; for `COC(=O)C1=C(C)NC(C)=C(C(=O)OCCN(C)Cc2ccccc2)C1c1cccc([N+](=O)[O-])c1` (stereo not given) it is -0.031.
In the case of `O=C(CCCN1CCC(O)(c2ccc(Cl)cc2)CC1)c1ccc(F)cc1`, the log fold change Tl+ flux was -0.231 (active).
Still for that read-out and setting: the figure for `COc1ccc2cc([C@H](C)C(=O)O)ccc2c1` is -0.0405.
On the same count and under the same terms, the figure for `COc1c2occc2cc2ccc(=O)oc12` is 0.0168; for `NC(=O)c1cccnc1` it is -0.0297; for `CN/C(=C\[N+](=O)[O-])NCCSCc1ccc(CN(C)C)o1` it is 0.017.
The same measure, in the same setting: with `CNCCCN1c2ccccc2CCc2ccccc21` the figure was 0.0168; with `CN1C(=O)CC[C@H]1c1cccnc1`, -0.00497.
On to `CCCC(=O)Nc1ccc(OCC(O)CNC(C)C)c(C(C)=O)c1` (stereo not given), for which the log fold change Tl+ flux was -0.005.
Still for that read-out and setting: with `O=C(O)CCc1nc(-c2ccccc2)c(-c2ccccc2)o1` the figure was -0.025.
As to `CC(C)OC(=O)C(C)(C)Oc1ccc(C(=O)c2ccc(Cl)cc2)cc1`, the log fold change Tl+ flux is -0.0206.
The same measure, in the same setting: the figure for `CC(C(=O)O)c1cccc(C(=O)c2ccccc2)c1` (stereo not given) is -0.00546; for `CN1CCN(C2=Nc3cc(Cl)ccc3Nc3ccccc32)CC1` it is 0.0716.
